Screening data as filed in PubChem BioAssay.
An excerpt weighted towards active compounds, which were near 8.2% of everything screened.
KB-V1 MDR tox = kills drug-selected multidrug resistant KB-V1 cells. KB-V1 MDR cells viability, CellTiter-Glo, 72 h. Potency, µM (titrated, usually from 46.1 µM), usual class: cytotoxic. 400,000 compounds, 3.4% hits. AID 1347076; note: nearly all actives have a fitted effect of over 60% in size
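Luminescent ATP read-out (CellTiter-Glo, 10 min) measures survival of drug-selected KB-V1 MDR cells after 72 h, 37 degrees C compound exposure. Medium: phenol-red-free DMEM, 10% FBS. Values from fitted concentration-response curves.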
ELG1 DNA repair = inhibitors of ELG1-dependent DNA repair in HEK293T cells; HEK293T ELG1-luciferase reporter, luminescence, 16 h; DNA damage induced by 5-fluorouridine; Potency, µM (titrated, usually from 46.1 µM), usual class: inhibitors; 330,000 compounds, 2.3% hits; note: nearly all actives have a fitted effect of over 55% in size
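Quantitative HTS, concentration-response format. 2,000 cells/well co-treated with 5-fluorouridine and compound, 16 hr in 5% CO2 at 37 °C; ONE-Glo luminescence read after 30 min.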
SW480 rereplic = inducers of DNA re-replication in SW480 colon cancer cells; AID 624297; SW480 DNA re-replication, Hoechst DNA content imaging, 48 h; 340,000 compounds, 1.8% hits; Potency, µM (series often up to 46.1 µM), most hits filed as activators; note: nearly all actives have a fitted effect of over 55% in size
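250 cells/well; 23 nL cpd via pin tool; 48 hr, 37 C, 5% CO2; Hoechst 40 min; imager read of total nuclear intensity, ex 405/em 500-530 nm.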
MCF10A rereplic = induces DNA re-replication in MCF 10a normal breast cells | MCF 10A DNA re-replication, Hoechst nuclear intensity, 48 h | Potency, µM (highest dose often 46.1 µM), usual class: activators | 350,000 compounds, 2.9% hits | AID 624296; note: nearly all actives have a fitted effect of over 50% in size
KB-3-1 cytotox = kills parental KB-3-1 adenocarcinoma cells. KB-3-1 viability, CellTiter-Glo ATP luminescence, 72 h. Potency, µM (highest dose often 46.1 µM), usual class: cytotoxic. 400,000 compounds, 1.4% hits; note: nearly all actives have a fitted effect of over 60% in size
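KB-3-1 parental drug-naive adenocarcinoma cells in DMEM/10% FBS, incubated 72 h at 37 C with pin-transferred compounds across a concentration series. Viability by CellTiter-Glo luminescence; concentration-response curves fitted after normalization.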
Of the large screens only hits and unclear results are named; the others gave an inactive call. Calls come from the whole dose curve; as a rule, active = well fitted curve in the direction sought with a large enough effect; inconclusive = small, poorly fitted or top-dose-only effect, or another doubt; inactive = no such curve, though single readings can be large; an effect the other way counts as inactive or inconclusive.

COc1ccc(-c2ccc([C@H]3[C@@H]4C=CCC[C@@]4(C)C(=O)N3Cc3ccccc3)c(F)c2)cc1	KB-V1 MDR tox 7.3µM, ELG1 DNA repair inconclusive, MCF10A rereplic inconclusive, KB-3-1 cytotox inconclusive
COc1cccc(-n2c(C)nc3c(cnn3-c3ccc(C)cc3)c2=O)c1	ELG1 DNA repair inconclusive
COc1ccc2nc(NC(=O)c3ccc(NC(=O)C4CCCO4)cc3)sc2c1 (stereo unspecified)	ELG1 DNA repair inconclusive, SW480 rereplic inconclusive, MCF10A rereplic 21µM, KB-3-1 cytotox 7.3µM
COc1ccc(-n2ncc3c(NCCN4CCOCC4)ncnc32)cc1	ELG1 DNA repair inconclusive
O=C(NCCc1ccccc1)c1cccc2c1C(=O)N(C1CCCCC1)C2	ELG1 DNA repair inconclusive
COC(=O)[C@@]12C[C@@H](CC(=O)N3CCN(C(=O)C4CC4)CC3)C(=O)N(Cc3ccco3)C1=CCC(C)(C)C2	none (no result: ELG1 DNA repair, SW480 rereplic, MCF10A rereplic)
O=c1[nH]c(-c2ccc(-c3cccc(Cl)c3)o2)nc2ccccc12	ELG1 DNA repair inconclusive, MCF10A rereplic 10µM
O=C(CSc1n[nH]c(-c2cccs2)n1)NCc1ccc2c(c1)OCO2	none
Cc1nc(COC(=O)c2cc(O)c3ccccc3c2O)cs1	SW480 rereplic 7.3µM, MCF10A rereplic inconclusive
COc1ccc(S(=O)(=O)N2CCN(C(=S)Nc3ccc(S(N)(=O)=O)cc3)CC2)cc1	none
O=C(CN1C(=O)c2ccc([N+](=O)[O-])cc2C1=O)NC1CCCCCC1	SW480 rereplic inconclusive
Cc1cc(Nc2cccc(F)c2)nc(NCc2ccccc2)n1	KB-V1 MDR tox 8.2µM, SW480 rereplic inconclusive, MCF10A rereplic inconclusive, KB-3-1 cytotox inconclusive
COC(=O)c1c(C)[nH]c(C(=O)COC(=O)CCNS(=O)(=O)c2cccc(C(F)(F)F)c2)c1C	KB-V1 MDR tox inconclusive
COC(=O)c1ccc(-c2nc(O)c(C)s2)cc1	none
O=C(NNc1ncnc2c1cnn2-c1cccc(Cl)c1)c1ccco1	SW480 rereplic 20.6µM, MCF10A rereplic inconclusive
CCOC(=O)[C@H]1[C@H]2COc3ccc(Cl)cc3[C@@H]2N2C(=O)c3cc(F)c(F)cc3NC(=O)[C@@]12C	KB-V1 MDR tox inconclusive, KB-3-1 cytotox 23µM
c1ccc(CNc2nc(CN3CCOCC3)nc3scc(-c4ccccc4)c23)cc1	ELG1 DNA repair inconclusive
O=C(CNc1cccc([N+](=O)[O-])c1)N1CCN(S(=O)(=O)c2ccc(Cl)cc2)CC1	KB-V1 MDR tox inconclusive
CN(C)CCOc1ccc2c(c1)C(=O)C(=Cc1ncc([N+](=O)[O-])n1C)C2	KB-V1 MDR tox 3.66µM, KB-3-1 cytotox inconclusive (no result: ELG1 DNA repair, SW480 rereplic, MCF10A rereplic)
CCOC(=O)C1=C(C)NC(C)=C(C(=O)OCC)C1C(=O)OCC(=O)NC(C)c1ccccc1 (stereo unspecified)	KB-V1 MDR tox inconclusive, ELG1 DNA repair inconclusive, SW480 rereplic 7.3µM, MCF10A rereplic inconclusive, KB-3-1 cytotox inconclusive
Cc1oc(-c2cccc(Cl)c2)nc1CS(=O)(=O)CC(=O)NC(C)CCc1ccccc1 (stereo unspecified)	none (no result: ELG1 DNA repair, SW480 rereplic, MCF10A rereplic)
COc1ccc(S(=O)(=O)N2CCCCCC2)cc1N(C)S(=O)(=O)c1ccccc1	KB-V1 MDR tox inconclusive, ELG1 DNA repair inconclusive, MCF10A rereplic 12µM
NC(CO)c1csc(Nc2ccc(C(F)(F)F)cn2)n1 (stereo unspecified)	none (no result: ELG1 DNA repair, SW480 rereplic, MCF10A rereplic)
CCOC(=O)N1CCN(C/C(C)=C/c2ccccc2)CC1	KB-V1 MDR tox 14.6µM
CCC1CCCCN1CCN1C(=O)C2C(C(=O)Nc3cccc(OC)c3)C3C=CC2(O3)C1C(=O)NC1CCCCC1 (stereo unspecified)	MCF10A rereplic inconclusive
O=C(Nc1ccn(CCOC(=O)c2ccccc2)c(=O)n1)c1ccccc1	none (no result: ELG1 DNA repair, SW480 rereplic, MCF10A rereplic)
Cc1ccc(S(=O)(=O)N2CCC(C(=O)N/N=C/c3ccccc3[N+](=O)[O-])CC2)cc1	KB-V1 MDR tox 13µM, SW480 rereplic inconclusive
Cc1ccc2nc(N3CC(=O)Nc4ccccc43)nc(-c3ccccc3)c2c1	KB-V1 MDR tox inconclusive, SW480 rereplic 18.4µM, MCF10A rereplic 3.26µM
Cc1ccccc1NC(=O)Cc1nc(COC(=O)c2ccc(S(C)(=O)=O)c([N+](=O)[O-])c2)cs1	ELG1 DNA repair inconclusive, MCF10A rereplic 3.66µM, KB-3-1 cytotox inconclusive
COc1ccc(C(C)(O)c2nc(-c3csc4ccccc34)cs2)cc1 (stereo unspecified)	KB-3-1 cytotox inconclusive (no result: ELG1 DNA repair, SW480 rereplic, MCF10A rereplic)
CCOC(=O)C(C(=O)Nc1ccc(C)cc1)C1CCCCC1 (stereo unspecified)	KB-V1 MDR tox 9.2µM, SW480 rereplic inconclusive, KB-3-1 cytotox 23µM
Cc1nc2ccc(NS(=O)(=O)c3ccc(F)c(F)c3F)cc2s1	ELG1 DNA repair inconclusive
COc1ccc(N2CCN(C(=O)COc3ncnc4ccccc34)CC2)cc1	none
CC1(C(=O)NCc2cccc3ccccc23)CCN1Cc1ccc(OC(F)(F)F)cc1 (stereo unspecified)	none (no result: ELG1 DNA repair, SW480 rereplic, MCF10A rereplic)
Cc1[nH]nc2c1C(c1ccc(-c3ccccc3C#N)o1)C(C#N)=C(N)O2 (stereo unspecified)	none
COc1cc(CN(C)CC2CCCN(CCc3cccc(C(F)(F)F)c3)C2)ccc1O (stereo unspecified)	none
CCc1cccc(NC(=O)C2CCN(S(=O)(=O)c3cccs3)CC2)c1	ELG1 DNA repair inconclusive
CC(=O)n1cc([C@@H]2C=C(C(=O)N3CCN(Cc4ccccc4)CC3)O[C@H](OCc3ccc(CO)cc3)C2)c2ccccc21	KB-V1 MDR tox inconclusive, ELG1 DNA repair 9.2µM, MCF10A rereplic inconclusive, KB-3-1 cytotox inconclusive
CCN(C(=O)CSc1nc(C)nc2sc(C)c(C)c12)c1ccc(F)cc1	none
O=C(Nc1ccccc1-c1ccccc1)C1CCCN(c2ncccn2)C1 (stereo unspecified)	KB-V1 MDR tox 21µM
COc1ccc(C2C(C#N)=C(N)Oc3c2sc2nc(C)cc(C)c32)cc1 (stereo unspecified)	KB-V1 MDR tox 21µM, SW480 rereplic inconclusive, MCF10A rereplic 16µM, KB-3-1 cytotox inconclusive
Cc1ccc(-c2csc(NC(=O)CSc3nnc4c(n3)[nH]c3ccccc34)n2)cc1	KB-V1 MDR tox inconclusive, ELG1 DNA repair inconclusive, SW480 rereplic inconclusive, MCF10A rereplic 16µM, KB-3-1 cytotox inconclusive
COc1cc(/C=C(\C#N)C(=O)NCC2CCCO2)ccc1O (stereo unspecified)	KB-V1 MDR tox inconclusive
Oc1cc(CNCc2ccccc2)c(O)cc1CNCc1ccccc1	SW480 rereplic 13µM, MCF10A rereplic inconclusive (no result: ELG1 DNA repair)
Cc1ccc(NC(=O)c2cccc(NC(=O)N3CCSc4ncccc43)c2)cc1F	none (no result: ELG1 DNA repair, SW480 rereplic, MCF10A rereplic)
CCOC(=O)c1c(NC(=O)COc2ncnc3sccc23)sc2c1CCC2	KB-V1 MDR tox 3.3µM
COc1ccc(CN(C)C(=O)c2ccc3c(=O)n4c(nc3c2)CCC4)cc1	ELG1 DNA repair inconclusive, SW480 rereplic inconclusive
O=S(=O)([N-]c1nc2ccccc2nc1-n1cc[n+](Cc2ccccc2)c1)c1ccc(Br)cc1	ELG1 DNA repair inconclusive, SW480 rereplic 18µM, MCF10A rereplic 18µM
